The record followed here is PubChem BioAssay (NCATS).

Test [1] is described as follows: qHTS to identify inhibitors of the type 1 interferon - major histocompatibility complex class I in skeletal muscle: primary screen against the NCATS LOPAC collection (AID 1347405).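 Note: lytic HiBiT luminescence reporting HLA-B protein level; % is set by controls: 0 for no effect and ±100 for the full control effect.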 In a few lines:
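Luminescence from HiBiT fused to endogenous HLA-B in CRISPR-engineered human myoblasts served as the read-out. Cells received 4.0 ng/ml IFN-beta plus compound (seven concentrations, 1:4.3 steps, highest 46 uM final) for 24 hrs before lytic detection.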
A general note: qHTS replaces the single test concentration by a dilution series.

The nature of test [2]: qHTS to identify inhibitors of the type 1 interferon - major histocompatibility complex class I in skeletal muscle: primary screen against the NCATS Pharmaceutical Collection (AID 1347407).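 Note: luminescence of HiBiT knocked into endogenous HLA-B as interferon-induced MHC class I level; % is set by controls: 0 for no effect and ±100 for the full control effect.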 In a few lines: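 Cells were seeded with 4 ng/ml IFN-beta, incubated 1 h, then dosed with compounds over eight 1:5 steps up to 46 uM final. After 24 h at 37 C, HiBiT lytic reagent was added and luminescence read after 10 min lysis in the dark.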

Test [3] in a line: qHTS for inhibitors of adenylyl cyclases using a fission yeast platform: a pilot screen against the NCATS LOPAC library (AID 1347410).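 Note: plate controls were DMSO vehicle for no effect and DPI positive control for full effect.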 In a few lines:
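Growth medium went into the plates first, then compounds were pinned (final up to 57 µM), then CHP2027 yeast were added. Plates were incubated overnight (18 h) at 30C in the dark, and GFP was measured by laser scanning cytometry.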

The target of test [4] is Protein phosphatase 1D (Homo sapiens) (UniProt O15297). The test can be described thus: RapidFire Mass Spectrometry qHTS Assay for Modulators of WT P53-Induced Phosphatase 1 (WIP1) (AID 1347424).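 Note: amount of dephosphorylated VEPPL-S-QETFS peptide product formed by WIP1; series mostly up to about 63 µM; plate controls were DMSO wells for no effect and GSK830371 inhibitor control at 10 µM for full effect.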 In a few lines:
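WIP1 (10 nM final) was preincubated 1 h at room temperature with compounds in Tris-HCl pH 7.5, 30 mM MgCl2, TCEP, EGTA, BSA; 2 uM VEPPL-pS-QETFS phosphopeptide was added for 5 min, quenched with formic acid, and dephosphorylated product quantified by RapidFire MS.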

The target is the same in test [5]. Briefly: Rhodamine-PBP qHTS Assay for Modulators of WT P53-Induced Phosphatase 1 (WIP1) (AID 1347425). Note: % of control where 0% means no effect. In short, it runs like this: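 The read-out is the change in Rhodamine-PBP fluorescence (f1 - f0, ex 525/em 598 nm) as Pi is released, read each minute for 11 min. Final reaction: 5 nM WIP1, 10 uM phosphopeptide VEPPL-pS-QETFS, 10 uM Rh-PBP, 50 mM Tris-HCl pH 7.5, 30 mM MgCl2. Compound was preincubated with enzyme for 1 hour at room temperature.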

Test [6] concerns the target Single-stranded DNA cytosine deaminase (Homo sapiens) (UniProt Q9GZX7). Briefly: Validation qHTS assay for inhibitors of Activation Induced Cytidine Deaminase (AID): AID signal (AID 1347429). Note: % is set by controls: 0 for no effect and ±100 for the full control effect. In a few lines: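 Fluorescence at 540 nm excitation and 590 nm emission reports ssDNA cytosine deamination by AID, with UDG in the same well. Compound-treated reactions ran 4 hr at room temperature with DJC20/DJC23 substrate, followed by 30 min NaOH treatment.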

The target in test [7] is Calcium and integrin-binding protein 1 (Homo sapiens) (UniProt Q99828). Briefly: Validation qHTS for Identification of Calcium Integrin Binding protein 1 (CIB1) Competitor (AID 1508618). Note: % is set by controls: 0 for no effect and ±100 for the full control effect. In short, it runs like this: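 CIB1-GST (1 uM final) incubated 15 min at room temperature with compounds (up to 114 uM), then FITC-labelled alphaIIb peptide (100 nM) added. FP read (Ex 480/Em 540) after 15 min, pH 7.4 buffer containing 5 mM CaCl2.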

For test [8] the target is unchanged. Briefly: Primary qHTS for Identification of Calcium Integrin Binding Protein 1 (CIB1) Competitor (AID 1508620). In short, it runs like this:
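Fluorescence polarization competition: CIB1-GST (1 uM final) preincubated with compound 15 min at room temperature, then FITC-labeled alphaIIb peptide (100 nM final) added for another 15 min. Polarization read at Ex 480/Em 540.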

Test [9] is described as follows: Primary qHTS for small molecule stabilizers of the endoplasmic reticulum resident proteome: Secreted ER Calcium Modulated Protein (SERCaMP) assay (AID 1508630). Note: % is set by controls: 0 for no effect and ±100 for the full control effect. In a few lines:
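GLuc-SERCaMP-expressing SH-SY5Y cells, pretreated 16 h with compound, are challenged with thapsigargin to empty ER calcium stores; after 4 h, coelenterazine is added directly to the medium and luminescence is imaged.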

Test [10] can be described thus: A High-Content qHTS Against Drug Library for the Identification of Small Molecules that Inhibit DYT1 Early Onset Primary Dystonia-Associated Cell Pathology (AID 1645839; calls by dose curve; note: series mostly up to about 46 µM). In short, it runs like this: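 Readout: %pathology, the punctate EGFP-TorsinA distribution from imaging, as the primary channel and cell count as the toxicity counterscreen. HEK293 Flp-In cells expressing delE TorsinA were induced with tetracycline and treated with compound for 48 h.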

For test [11], the target named is Cytochrome P450 2C9 (Homo sapiens) (UniProt P11712). Briefly: Cytochrome P450 family 2 subfamily C member 9 (CYP2C9) small molecule antagonists: luciferase biochemical (cell-free) qHTS assay (AID 1645842; active = well fitted curve in the direction sought with a large enough effect in the repeat runs; an effect the other way counts as inactive or inconclusive; note: nearly all actives have a fitted effect of over 55% in size; note: potency is the fitted concentration of half-maximal effect). In short, it runs like this:
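Luminescence, after 20 min with luciferin detection reagent, reflected CYP2C9 turnover during a 1 h NADPH-driven reaction at 37C. Enzyme-substrate mix contained 0.4% bovine serum albumin and was preincubated with compound 10 min at room temperature.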

For test [12], the target named is Papain (Carica papaya) (UniProt P00784). The test can be described thus: Primary qHTS assay for inhibitors of the protease papain (AID 1645873).
Test [13] in a line: Primary qHTS for inhibitors of nuclear receptor binding SET domain protein 2 (NSD2) in an isogenic RCH-ACV NSD2 p.E1099K mutant (9B) (AID 1645876). Note: nearly all actives have a fitted effect of over 70% in size.
A short description of test [14]: Primary qHTS for inhibitors of La Crosse Virus (LACV) - induced cell death in SH-SY5Y cells (AID 1508616).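 Note: top concentration of the series differs between compounds; 0% = infected DMSO wells and 100% = uninfected DMSO wells; higher means more rescue of cells from virus-induced death.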 In short, it runs like this: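 Protection against LACV-induced cell death is scored in SH-SY5Y cells exposed to compounds and virus (0.01 MOI) for 6 days. Data normalized to virus-infected DMSO wells and virus-free DMSO wells.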
Test [15] has as its target Cytochrome P450 2D6 (Homo sapiens) (UniProt P10635). Briefly: Cytochrome P450 family 2 subfamily D member 6 (CYP2D6) small molecule antagonists: luciferase biochemical (cell-free) qHTS assay (AID 1645840; active = well fitted curve in the direction sought with a large enough effect in the repeat runs; an effect the other way counts as inactive or inconclusive; note: nearly all actives have a fitted effect of over 55% in size; note: potency is the fitted concentration of half-maximal effect). In short, it runs like this:
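P450-Glo luminescent screen: recombinant CYP2D6 enzyme–proluciferin substrate mix preincubated with compound 10 min at room temperature, then NADPH regeneration added for 1 h at room temperature. Detection reagent added for 20 min; luciferin light read as relative luminescence units.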

Test [16] in a line: Validation qHTS assay for inhibitors of Activation Induced Cytidine Deaminase (AID): UDG Counterscreen signal (AID 1347427). Note: 0% is about no effect. In short, it runs like this: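 Counterscreen read of UDG activity (2 U/mL, 4/3x) in the FRET deamination format with AID (1 uM, 4/3x), DJC20/DJC23 substrates (250 nM, 4x), 4 h at room temperature. NaOH stop, fluorescence at 560 ex/665 em.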
Test [17] addresses Cytochrome P450 3A4 (Homo sapiens) (UniProt P08684). Briefly: Cytochrome P450 family 3 subfamily A member 4 (CYP3A4) small molecule antagonists: luciferase qHTS assay (AID 1645841; active = well fitted curve in the direction sought with a large enough effect in the repeat runs; an effect the other way counts as inactive or inconclusive; note: nearly all actives have a fitted effect of over 45% in size). In short, it runs like this:
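P450-Glo CYP3A4 enzyme with proluciferin substrate was preincubated with DMSO-dissolved compounds for 10 min at room temperature. NADPH regeneration solution started a 1 h reaction. Detection reagent stopped it, and luminescence was read after 20 min.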

The nature of test [18]: Cell Viability qHTS for small molecule stabilizers of the endoplasmic reticulum resident proteome (AID 1508629). As to conditions: cell viability counter-screen, 100 nM thapsigargin for final 4 h.

Unmarked numbers belong to inactive results. Inconclusive results are not listed. Activity calls are given as the source filed them. Unless noted, calls come from the whole dose curve; as a rule, active = well fitted curve in the direction sought with a large enough effect; inconclusive = small, poorly fitted or top-dose-only effect, or another doubt; inactive = no such curve, though single readings can be large; an effect the other way counts as inactive or inconclusive.

Papain (Carica papaya), sequence (P00784 whole entry, looked up, the tested form may be a part): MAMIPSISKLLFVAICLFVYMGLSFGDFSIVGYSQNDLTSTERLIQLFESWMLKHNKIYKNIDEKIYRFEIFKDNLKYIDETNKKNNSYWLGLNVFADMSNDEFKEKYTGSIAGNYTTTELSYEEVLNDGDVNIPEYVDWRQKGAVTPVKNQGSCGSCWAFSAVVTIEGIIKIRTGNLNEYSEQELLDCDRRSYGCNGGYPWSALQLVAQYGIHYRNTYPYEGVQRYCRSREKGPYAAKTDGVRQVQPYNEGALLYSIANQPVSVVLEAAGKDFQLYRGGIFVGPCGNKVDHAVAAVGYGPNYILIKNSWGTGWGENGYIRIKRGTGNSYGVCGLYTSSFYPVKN
Single-stranded DNA cytosine deaminase (Homo sapiens), sequence (Q9GZX7 whole entry, looked up): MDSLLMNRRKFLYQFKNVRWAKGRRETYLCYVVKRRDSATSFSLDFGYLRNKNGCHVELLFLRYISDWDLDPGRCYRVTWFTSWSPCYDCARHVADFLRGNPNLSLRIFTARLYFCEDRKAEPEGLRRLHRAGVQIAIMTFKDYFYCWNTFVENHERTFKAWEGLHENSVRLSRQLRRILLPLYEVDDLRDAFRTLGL
Cytochrome P450 2D6 (Homo sapiens), sequence (P10635 whole entry, looked up): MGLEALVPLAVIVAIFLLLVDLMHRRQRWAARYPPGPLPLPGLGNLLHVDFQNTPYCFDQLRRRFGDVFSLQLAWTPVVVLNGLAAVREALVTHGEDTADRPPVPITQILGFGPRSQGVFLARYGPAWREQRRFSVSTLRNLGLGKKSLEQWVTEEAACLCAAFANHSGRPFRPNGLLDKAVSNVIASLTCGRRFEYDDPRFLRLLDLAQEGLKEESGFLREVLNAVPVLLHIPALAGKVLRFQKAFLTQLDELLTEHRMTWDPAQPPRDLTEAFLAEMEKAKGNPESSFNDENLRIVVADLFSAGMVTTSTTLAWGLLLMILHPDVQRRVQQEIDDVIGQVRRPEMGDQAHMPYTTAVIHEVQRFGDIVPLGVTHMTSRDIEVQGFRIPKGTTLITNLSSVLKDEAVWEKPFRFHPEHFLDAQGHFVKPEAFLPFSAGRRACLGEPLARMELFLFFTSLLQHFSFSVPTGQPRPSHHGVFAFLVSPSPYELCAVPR
Cytochrome P450 2C9 (Homo sapiens), sequence (P11712 whole entry, looked up): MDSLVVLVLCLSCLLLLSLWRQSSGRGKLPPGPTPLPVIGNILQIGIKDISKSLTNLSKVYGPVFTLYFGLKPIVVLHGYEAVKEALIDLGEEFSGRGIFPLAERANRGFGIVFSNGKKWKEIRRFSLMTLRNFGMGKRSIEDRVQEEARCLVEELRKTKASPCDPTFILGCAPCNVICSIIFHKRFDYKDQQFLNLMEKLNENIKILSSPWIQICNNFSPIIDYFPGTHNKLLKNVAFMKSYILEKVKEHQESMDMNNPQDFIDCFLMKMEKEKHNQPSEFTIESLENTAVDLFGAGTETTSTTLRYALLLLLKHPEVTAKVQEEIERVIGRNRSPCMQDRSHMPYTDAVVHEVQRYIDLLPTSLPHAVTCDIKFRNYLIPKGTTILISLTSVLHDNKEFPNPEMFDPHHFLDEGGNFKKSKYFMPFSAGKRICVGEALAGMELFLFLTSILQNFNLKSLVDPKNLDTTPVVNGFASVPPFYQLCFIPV
Calcium and integrin-binding protein 1 (Homo sapiens), sequence (Q99828 whole entry, looked up): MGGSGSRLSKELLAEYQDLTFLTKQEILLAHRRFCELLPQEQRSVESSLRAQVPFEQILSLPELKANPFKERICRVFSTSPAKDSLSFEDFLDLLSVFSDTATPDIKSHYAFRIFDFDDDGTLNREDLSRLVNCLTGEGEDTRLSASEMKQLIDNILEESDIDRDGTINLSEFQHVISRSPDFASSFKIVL
Protein phosphatase 1D (Homo sapiens), sequence (O15297 whole entry, looked up): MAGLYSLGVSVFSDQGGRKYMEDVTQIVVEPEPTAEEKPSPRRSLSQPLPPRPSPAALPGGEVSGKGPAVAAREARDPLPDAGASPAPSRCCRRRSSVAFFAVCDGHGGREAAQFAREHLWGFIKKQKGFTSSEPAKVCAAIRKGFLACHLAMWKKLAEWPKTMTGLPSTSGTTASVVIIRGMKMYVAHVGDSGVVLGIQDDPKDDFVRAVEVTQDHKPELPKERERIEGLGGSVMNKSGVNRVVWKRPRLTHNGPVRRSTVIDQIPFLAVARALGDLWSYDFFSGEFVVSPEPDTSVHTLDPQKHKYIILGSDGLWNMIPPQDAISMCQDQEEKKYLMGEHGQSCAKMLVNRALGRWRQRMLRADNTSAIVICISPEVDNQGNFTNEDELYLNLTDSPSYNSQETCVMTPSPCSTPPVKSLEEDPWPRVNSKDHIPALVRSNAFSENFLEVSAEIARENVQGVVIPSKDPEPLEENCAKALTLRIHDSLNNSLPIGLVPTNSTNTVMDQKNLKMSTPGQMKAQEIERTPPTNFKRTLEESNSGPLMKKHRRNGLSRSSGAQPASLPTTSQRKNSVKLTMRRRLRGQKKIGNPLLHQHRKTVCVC
Cytochrome P450 3A4 (Homo sapiens), sequence (P08684 whole entry, looked up): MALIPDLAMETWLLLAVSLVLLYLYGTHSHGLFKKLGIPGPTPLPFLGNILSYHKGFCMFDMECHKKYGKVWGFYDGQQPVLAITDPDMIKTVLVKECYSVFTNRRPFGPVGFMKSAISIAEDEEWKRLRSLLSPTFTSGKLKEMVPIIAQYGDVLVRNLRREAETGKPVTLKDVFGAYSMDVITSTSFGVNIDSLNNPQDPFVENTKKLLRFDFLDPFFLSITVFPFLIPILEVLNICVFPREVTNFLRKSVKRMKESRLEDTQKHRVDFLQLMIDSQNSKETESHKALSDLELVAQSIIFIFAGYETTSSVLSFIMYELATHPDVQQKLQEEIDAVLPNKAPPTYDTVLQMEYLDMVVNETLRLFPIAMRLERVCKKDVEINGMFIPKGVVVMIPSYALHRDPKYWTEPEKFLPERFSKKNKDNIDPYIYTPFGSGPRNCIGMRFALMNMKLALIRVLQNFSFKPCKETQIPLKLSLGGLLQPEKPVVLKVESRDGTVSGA

With `CSc1ccc(C(=O)c2[nH]c(=O)[nH]c2C)cc1`, the Potency result in test [1], in test [2], in test [4], in test [6], in test [8] and in [9] was “inactive” throughout. In addition, the Potency result in test [10], in test [11], in test [12] and in [13] was “inactive” each time. The call in [3], in test [5] and in test [7] was inactive.

Consider `CCCN(CCC)CCc1cccc2c1CC(=O)N2`, for which the Potency entry in test [1], in [2], in test [4], in test [6], in test [14] and in [8] was “inactive” in each case. Moreover, the Potency entry in test [9], in test [11], in test [12] and in test [13] was “inactive” in each case. In addition, the result in test [3], in test [5] and in test [7] was inactive. For the same compound, the Potency in [15] was 2750 nM (active).

Take `N[C@@H](COP(=O)(O)O)C(=O)O`: the Potency result in test [1], in test [2], in test [4], in [6], in test [14] and in test [8] was “inactive” each time. Besides, the Potency entry in [9], in test [15], in test [11], in [12] and in test [13] was “inactive” each time. In addition, the call in test [3], in [16], in [7] and in [17] was inactive.

With `CCN(CC)CCCN(c1ccccc1)C1Cc2ccccc2C1`, the Potency entry in [1], in test [2], in test [4], in [6], in test [14] and in test [11] was “inactive” throughout. Also, in test [12], the Potency entry was “inactive”. Moreover, the compound was classed as inactive in test [3], in test [5], in test [16] and in test [7]. In addition, in test [15], the Potency was 38.9 nM (active).

For the compound `CC(=O)Oc1cc(C(C)C)c(OCCN(C)C)cc1C`, the Potency result in test [1], in [2], in [4], in test [6], in test [14] and in test [10] was “inactive” in each case. In addition, the Potency entry in [11], in test [12] and in test [13] was “inactive” throughout. Besides, the call in test [3], in [5] and in [16] was inactive. Besides, the Potency in [15] is 8710 nM (active).

For the compound `CCc1cccc(N(C)C(N)=Nc2cccc3ccccc23)c1`, the Potency result in test [1], in test [2], in test [4], in test [6], in test [14] and in test [8] was “inactive” throughout. The Potency entry in test [12] was “inactive”. For the same compound, the compound was called inactive in [3], in [5] and in [7]. Further, the max response in [18] is -28.6%. In addition, the Potency in test [15] was 110 nM (active).

`CC1=NS(=O)(=O)c2cc(Cl)ccc2N1`: the Potency result in [1], in [2], in test [6], in test [14], in [8] and in test [9] was “inactive” in each case. For the same compound, the Potency entry in test [10], in test [15], in test [11], in test [12] and in test [13] was “inactive” in each case. The outcome in test [3], in test [5], in test [16] and in [7] was inactive.

Consider `COC(=O)[C@@H](N)Cc1ccc(O)c(O)c1`, for which the Potency entry in [1], in test [2], in [4], in test [6], in test [14] and in test [8] was “inactive” throughout. Further, the Potency entry in [10], in test [15], in [11] and in [12] was “inactive” throughout. For the same compound, the outcome in test [3], in test [5] and in [7] was inactive. In addition, the max response in [18] is -5.59%.

Turning to `CCCCCN(CCCCC)C(=O)C(CCC(=O)O)NC(=O)c1ccc(Cl)c(Cl)c1` (centres undefined), the Potency entry in test [1], in test [2], in [4], in test [6], in test [14] and in [8] was “inactive” throughout. For the same compound, the Potency entry in test [9] and in test [13] was “inactive” throughout. Besides, the compound was called inactive in test [3] and in test [16]. Also, the Potency in [11] was 1380 nM (active).
